{"source": "ChEMBL document CHEMBL1961873", "about": "“Compounds: GSK PKIS; Assays: Nanosyn kinase panel” (2012)", "note": "Where “and” joins values, the source holds several entries; their conditions need not be identical. Equal entries are not always repeated."}
{"biological_target": "MAP kinase-interacting serine/threonine-protein kinase 1 (Homo sapiens) (UniProt Q9BUB5)", "sequence (Q9BUB5 whole entry, looked up)": "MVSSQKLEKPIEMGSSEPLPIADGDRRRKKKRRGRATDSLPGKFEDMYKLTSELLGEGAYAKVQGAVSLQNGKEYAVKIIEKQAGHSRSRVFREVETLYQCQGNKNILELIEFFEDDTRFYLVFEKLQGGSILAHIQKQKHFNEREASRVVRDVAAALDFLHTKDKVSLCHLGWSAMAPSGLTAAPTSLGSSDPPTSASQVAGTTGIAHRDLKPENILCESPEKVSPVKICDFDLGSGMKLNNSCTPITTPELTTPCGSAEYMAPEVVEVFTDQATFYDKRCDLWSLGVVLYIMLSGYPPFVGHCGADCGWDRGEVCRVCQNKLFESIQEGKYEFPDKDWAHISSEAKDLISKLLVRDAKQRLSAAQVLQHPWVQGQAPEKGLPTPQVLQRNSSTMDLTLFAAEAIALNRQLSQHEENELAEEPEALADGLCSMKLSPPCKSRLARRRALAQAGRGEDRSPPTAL", "conditions": "at 1 µM"}
{"molecule": "Fc1ccc(Nc2nccc(-c3c(-c4ccc(C(F)(F)F)cc4)nn4ncccc34)n2)cc1F", "inhibition": "2.85%"}
{"molecule": "NS(=O)(=O)c1ccc(N/N=C2\\C(=O)Nc3cccc(CCc4ccncc4)c32)cc1", "inhibition": "0.27%"}
{"molecule": "CCS(=O)(=O)c1ccc(OC)c(Nc2ncc(-c3cccc(F)c3)o2)c1", "inhibition": "19.5%"}
{"molecule": "COc1ccc(-c2nn3ncccc3c2-c2ccnc(Nc3ccc(F)c(F)c3)n2)cc1", "inhibition": "6.32%"}
{"molecule": "COc1cc(N2CCN(C(C)C)CC2)ccc1Nc1nc(Nc2cccc3ncccc23)c2cc[nH]c2n1", "inhibition": "2.31%"}
{"molecule": "N#Cc1ccc2c(-c3ccnc(NC4CC4)n3)c(-c3ccc(F)cc3)nn2c1", "inhibition": "0.7%"}
{"molecule": "CNC(=O)c1cncc(/C=C/c2ccccc2C)c1", "inhibition": "29.4%"}
{"molecule": "CS(=O)(=O)Nc1ccc(-c2ccc3c(NC(=O)C4CC4)n[nH]c3c2)cc1", "inhibition": "2.11%"}
{"molecule": "CS(=O)(=O)Nc1ccc(-c2cc(-c3ccccc3)cc(C(N)=O)c2N)cc1", "inhibition": "4.03%"}
{"molecule": "Cc1ccc(-c2cc3c(NC(=O)C4CC4)ncnc3o2)cc1", "inhibition": "6.36%"}
{"molecule": "c1ccc(-c2n[nH]cc2-c2ccnc(-c3ccc(OCCn4ccnc4)cc3)c2)nc1", "inhibition": "5.94%"}
{"molecule": "CCN1CCC(C(=O)Nc2n[nH]c3nnc(-c4cccc(F)c4F)cc23)CC1", "inhibition": "3.13%"}
{"molecule": "COC(=O)Nc1nc2ccc(Oc3ccc(NC(=O)Nc4cc(C(F)(F)F)ccc4F)cc3)cc2s1", "inhibition": "15.7%"}
{"molecule": "Cc1cc(O)cc(C)c1/C=C/c1cncc(C(N)=O)c1", "inhibition": "44.9%"}
{"molecule": "Fc1cccc(COc2ccc(Nc3ncncc3C#Cc3ccccc3)cc2Cl)c1", "inhibition": "11.8%"}
{"molecule": "COc1cc(N2CCN(C(C)C)CC2)ccc1Nc1nc(Nc2cccc(F)c2C(=O)O)c2cc[nH]c2n1", "inhibition": "5.88%"}
{"molecule": "COc1ccccc1-c1cc(/C=C2\\C(=O)Nc3ncc(Br)cc32)cc(Br)c1O", "inhibition": "11.7%"}
{"molecule": "Nc1nccc(-c2c(-c3ccc(F)cc3)ncn2C2CCNCC2)n1", "inhibition": "12.4% and 3.16%"}
{"molecule": "CN1CCC(C(=O)Nc2n[nH]c3nc(-c4ccc(O)cc4)c(Br)cc23)CC1", "inhibition": "77.6% and 84.9%"}
{"molecule": "NS(=O)(=O)c1cccc(N/C=C2\\C(=O)Nc3ccccc32)c1", "inhibition": "4.02%"}
{"molecule": "CS(=O)(=O)CCNCc1ccc(-c2ccc3ncnc(Nc4ccc(OCc5cccc(C(F)(F)F)c5)cc4)c3c2)o1", "inhibition": "6.48%"}
{"molecule": "Cc1cc(O)cc(C)c1/C=C/c1cncc(C(=O)OC(C)(C)C)c1", "inhibition": "16.7%"}
{"molecule": "CC1=C(C(=O)Nc2ccc3[nH]nc(C)c3c2)C(c2ccc(C(F)(F)F)cc2)CC(=O)N1", "note": "(configuration not stated)", "inhibition": "6.23%"}
{"molecule": "Cn1c(-c2nonc2N)nc2cnccc21", "inhibition": "7.55%"}
{"molecule": "O=C(O[C@H]1CN[C@H](C#Cc2cc3ncnc(Nc4ccc(OCc5cccc(F)c5)c(Cl)c4)c3s2)C1)N1CCOCC1", "inhibition": "11.4%"}
{"molecule": "CCS(=O)(=O)c1ccc(OC)c(Nc2ncc(-c3cccc(C(C)=O)c3)o2)c1", "inhibition": "12.2%"}
{"molecule": "Cc1c2ccc(N(C)c3ccnc(Nc4cccc(S(N)(=O)=O)c4)n3)cc2nn1C", "inhibition": "4.05%"}
{"molecule": "COc1cc(Nc2ncc(-c3ccccc3)o2)cc(OC)c1", "inhibition": "10.8%"}
{"molecule": "CNC(=O)c1ncccc1Nc1nc(Nc2cc3c(cc2OC)CCCN3C(=O)CN(C)C)nc2[nH]ccc12", "inhibition": "3.28%"}
{"molecule": "CN(c1ccc(NC(=O)NCCN2CCOCC2)cc1)c1ccnc(Nc2ccc(CS(C)(=O)=O)cc2)n1", "inhibition": "8.84%"}
{"molecule": "c1cnn2ncc(-c3ccnc(NCCCN4CCOCC4)n3)c2c1", "inhibition": "10.9%"}
{"biological_target": "MAP kinase-interacting serine/threonine-protein kinase 2 (Homo sapiens) (UniProt Q9HBH9)", "sequence (Q9HBH9 whole entry, looked up)": "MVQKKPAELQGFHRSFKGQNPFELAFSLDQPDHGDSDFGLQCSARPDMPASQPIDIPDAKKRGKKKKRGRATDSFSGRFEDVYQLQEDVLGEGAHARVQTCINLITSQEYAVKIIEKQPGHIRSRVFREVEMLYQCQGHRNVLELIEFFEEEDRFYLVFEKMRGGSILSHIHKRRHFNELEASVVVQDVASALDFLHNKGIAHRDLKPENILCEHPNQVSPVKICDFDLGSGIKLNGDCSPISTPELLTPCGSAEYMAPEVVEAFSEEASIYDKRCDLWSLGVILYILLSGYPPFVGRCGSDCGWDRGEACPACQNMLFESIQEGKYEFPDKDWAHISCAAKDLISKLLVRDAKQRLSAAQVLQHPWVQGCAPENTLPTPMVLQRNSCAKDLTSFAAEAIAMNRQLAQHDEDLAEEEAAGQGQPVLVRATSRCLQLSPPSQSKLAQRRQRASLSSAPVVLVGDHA", "conditions": "at 0.1 µM"}
{"molecule": "Fc1ccc(Nc2nccc(-c3c(-c4ccc(C(F)(F)F)cc4)nn4ncccc34)n2)cc1F", "inhibition": "0.89%"}
{"molecule": "NS(=O)(=O)c1ccc(N/N=C2\\C(=O)Nc3cccc(CCc4ccncc4)c32)cc1", "inhibition": "0.14%"}
{"molecule": "CCS(=O)(=O)c1ccc(OC)c(Nc2ncc(-c3cccc(F)c3)o2)c1", "inhibition": "1.15%"}
{"molecule": "COc1ccc(-c2nn3ncccc3c2-c2ccnc(Nc3ccc(F)c(F)c3)n2)cc1", "inhibition": "2.16%"}
{"molecule": "COc1cc(N2CCN(C(C)C)CC2)ccc1Nc1nc(Nc2cccc3ncccc23)c2cc[nH]c2n1", "inhibition": "-0.09%"}
{"molecule": "N#Cc1ccc2c(-c3ccnc(NC4CC4)n3)c(-c3ccc(F)cc3)nn2c1", "inhibition": "-0.74%"}
{"molecule": "CNC(=O)c1cncc(/C=C/c2ccccc2C)c1", "inhibition": "2.12%"}
{"molecule": "CS(=O)(=O)Nc1ccc(-c2ccc3c(NC(=O)C4CC4)n[nH]c3c2)cc1", "inhibition": "1.69%"}
{"molecule": "CS(=O)(=O)Nc1ccc(-c2cc(-c3ccccc3)cc(C(N)=O)c2N)cc1", "inhibition": "-0.47%"}
{"molecule": "Cc1ccc(-c2cc3c(NC(=O)C4CC4)ncnc3o2)cc1", "inhibition": "1.94%"}
{"molecule": "c1ccc(-c2n[nH]cc2-c2ccnc(-c3ccc(OCCn4ccnc4)cc3)c2)nc1", "inhibition": "0.5%"}
{"molecule": "CCN1CCC(C(=O)Nc2n[nH]c3nnc(-c4cccc(F)c4F)cc23)CC1", "inhibition": "0.51%"}
{"molecule": "COC(=O)Nc1nc2ccc(Oc3ccc(NC(=O)Nc4cc(C(F)(F)F)ccc4F)cc3)cc2s1", "inhibition": "2.41%"}
{"molecule": "Cc1cc(O)cc(C)c1/C=C/c1cncc(C(N)=O)c1", "inhibition": "4.98%"}
{"molecule": "Fc1cccc(COc2ccc(Nc3ncncc3C#Cc3ccccc3)cc2Cl)c1", "inhibition": "2.53%"}
{"molecule": "COc1cc(N2CCN(C(C)C)CC2)ccc1Nc1nc(Nc2cccc(F)c2C(=O)O)c2cc[nH]c2n1", "inhibition": "1.57%"}
{"molecule": "COc1ccccc1-c1cc(/C=C2\\C(=O)Nc3ncc(Br)cc32)cc(Br)c1O", "inhibition": "7.61%"}
{"molecule": "Nc1nccc(-c2c(-c3ccc(F)cc3)ncn2C2CCNCC2)n1", "inhibition": "0.4% and 0.49%"}
{"molecule": "CN1CCC(C(=O)Nc2n[nH]c3nc(-c4ccc(O)cc4)c(Br)cc23)CC1", "inhibition": "6.5% and 5.49%"}
{"molecule": "NS(=O)(=O)c1cccc(N/C=C2\\C(=O)Nc3ccccc32)c1", "inhibition": "1.04%"}
{"molecule": "CS(=O)(=O)CCNCc1ccc(-c2ccc3ncnc(Nc4ccc(OCc5cccc(C(F)(F)F)c5)cc4)c3c2)o1", "inhibition": "0.53%"}
{"molecule": "Cc1cc(O)cc(C)c1/C=C/c1cncc(C(=O)OC(C)(C)C)c1", "inhibition": "1.84%"}
{"molecule": "CC1=C(C(=O)Nc2ccc3[nH]nc(C)c3c2)C(c2ccc(C(F)(F)F)cc2)CC(=O)N1", "note": "(configuration not stated)", "inhibition": "1.45%"}
{"molecule": "Cn1c(-c2nonc2N)nc2cnccc21", "inhibition": "2.67%"}
{"molecule": "O=C(O[C@H]1CN[C@H](C#Cc2cc3ncnc(Nc4ccc(OCc5cccc(F)c5)c(Cl)c4)c3s2)C1)N1CCOCC1", "inhibition": "5.13%"}
{"molecule": "CCS(=O)(=O)c1ccc(OC)c(Nc2ncc(-c3cccc(C(C)=O)c3)o2)c1", "inhibition": "2.96%"}
{"molecule": "Cc1c2ccc(N(C)c3ccnc(Nc4cccc(S(N)(=O)=O)c4)n3)cc2nn1C", "inhibition": "-0.12%"}
{"molecule": "COc1cc(Nc2ncc(-c3ccccc3)o2)cc(OC)c1", "inhibition": "1.3%"}
{"molecule": "CNC(=O)c1ncccc1Nc1nc(Nc2cc3c(cc2OC)CCCN3C(=O)CN(C)C)nc2[nH]ccc12", "inhibition": "1.22%"}
{"molecule": "CN(c1ccc(NC(=O)NCCN2CCOCC2)cc1)c1ccnc(Nc2ccc(CS(C)(=O)=O)cc2)n1", "inhibition": "2.32%"}
{"molecule": "c1cnn2ncc(-c3ccnc(NCCCN4CCOCC4)n3)c2c1", "inhibition": "1.64%"}
